# Reference: PubChem BioAssay AID1259343 (VanderVen Lab, College of Veterinary Medicine, Cornell …, 2017)
# Screen size: about 6,200 compounds; about 2,900 (47%) were called active. No stated cut-off is given here; in the data, active means inhibition above about 50%; inactive means the rest. The set was probably picked from earlier hits. This is one part of the list.
# Test: Mycobacterium tuberculosis growth inhibition, primary screen (AID 1259343)
# Conditions: inhibition: at 10 µM, hits give high values; outcome: 10 uM
row,Compound,inhibition
1,Cc1[nH]n(-c2ccc(Cl)cc2)c(=O)c1C1=C(c2c[nH]c3ccccc23)C(=O)N(Cc2ccc(F)cc2)C1=O,61.5% (active)
2,O=C(NCC1CCCCO1)c1coc(COc2cccc(C(F)(F)F)c2)n1 (centres undefined),0.47% (inactive)
3,CCOc1ccc2ccccc2c1C(=O)Nc1cc(C)nn1-c1nc(CC)cc(=O)[nH]1,101% (active)
4,O=C(CCl)NCCCCCCCCCNC(=O)CCl,93.8% (active)
5,O=C(NCCc1ccccc1)c1c(O)nc2sccn2c1=O,1.99% (inactive)
6,Oc1ccc(C=NNc2ncc(C(F)(F)F)cc2Cl)c(O)c1O,17.8% (inactive)
7,COCc1ccc(CN2CCCC(C(=O)Nc3ccc(-c4cscn4)cc3)C2)o1 (centres undefined),29% (inactive)
8,Cc1cc(=O)[nH]c(-n2nc(C3CC3)cc2NC(=O)c2ccccc2F)n1,101% (active)
9,CC(=O)N1CCc2cc(-c3nc(COc4ccccc4)sc3C)ccc21,37.8% (inactive)
10,COc1cccc(-c2cnnc(NCc3ccccc3OC)n2)c1,21.6% (inactive)
11,CCOC(=O)NN=C(C)c1ccc(Cl)s1,19.5% (inactive)
12,O=C(CN1CCCC1c1ccsc1)Nc1ccccc1Br (centres undefined),41.9% (inactive)
13,CC1C/C(=C\c2cccnc2)C(=O)/C(=C/c2cccnc2)C1 (centres undefined),63% (active)
14,Fc1ccc(C2C=C(c3cccs3)Nc3nnnn32)cc1 (centres undefined),51% (active)
15,CCCCSc1nnc2c(n1)OC=Nc1ccc(Br)cc1-2,82.3% (active)
16,O=C1C(c2ccccc2)C=Nc2c(-c3ccccc3)cnn21 (centres undefined),-23.2% (inactive)
17,CCCc1nc(C(=O)Nc2ccc(NC(=O)CC)c(Cl)c2)cs1,54% (active)
18,O=C1C(=Cc2cc(Br)cs2)COc2ccccc21,63.5% (active)
19,CNC(C)c1ccc(Sc2ccc(C(C)C)cc2)c(F)c1 (centres undefined),67% (active)
20,O=S(=O)(NC1CCCCCCC1)c1ccccc1F,29.7% (inactive)
21,CC12CCC(O)CC1=CCC1C2CCC2(C)C(O)C(=Cc3ccc([N+](=O)[O-])cc3)CC12 (centres undefined),-53.2% (inactive)
22,CCc1ccc(CN(C)Cc2nc(Cc3ccccc3F)no2)cc1,71% (active)

row,Compound,inhibition
1,c1ccc(CC(Cc2ccccc2)=NNc2nncc3ccccc23)cc1,9.04% (inactive)
2,COc1ccc(-n2nnc3c(SCC(=O)Nc4ccccc4)ncnc32)cc1,68.2% (active)
3,O=C1NC(=S)SC1=Cc1ccccc1OC(F)F,81.1% (active)
4,Cc1cccc(-c2ccc(NC(=O)C3CCN(C(=O)CCc4cnn(C)c4)CC3)cc2)c1,87.8% (active)
5,CCNc1nc(=S)[nH]c2ccccc12,-44.3% (inactive)
6,COc1cccc(OCc2n[nH]c(=S)o2)c1,79.7% (active)
7,COc1ccc(C(=O)N2CCCC(C(=O)c3ccc(-c4ccccc4)c(F)c3)C2)o1 (centres undefined),inactive
8,FC(F)(F)CN1CCC(NCc2ccc(-c3ccccc3Cl)s2)C1 (centres undefined),26.6% (inactive)
9,Cc1c(C(=O)NC(C)c2cccc(Cl)c2)oc2c1C(=O)CCC2 (centres undefined),1.37% (inactive)
10,N#Cc1cccc(OCCN2CCCc3cc(F)ccc32)c1,36.8% (inactive)
11,COc1ccc(NC(=O)CSc2cc(C)ccc2C)cc1Cl,88.7% (active)
12,CCCc1cc(=O)[nH]c(-n2nc(C)cc2NC(=O)c2cccc(Cl)c2)n1,101% (active)
13,C=CCN=c1scc(-c2ccc(OC(F)F)cc2)n1N=Cc1ccc[nH]1,46.4% (inactive)
14,COCc1[nH]n2c(=O)c(Cl)c(C)nc2c1-c1ccc(C)cc1,98.7% (active)
15,O=C(Nc1ccc(N2CCc3ccccc32)cc1)C1CCOC1 (centres undefined),74.7% (active)
16,Cc1ccc(NC2CCCN(C(=O)c3cccs3)C2)cc1C (centres undefined),59.6% (active)
17,Cc1nccn1CC(O)Cn1c2ccc(Cl)cc2c2cc(Cl)ccc21 (centres undefined),66.4% (active)
18,OCC1(Cc2ccccc2F)CCCN(c2noc(-c3ccccc3)n2)C1 (centres undefined),17.3% (inactive)
19,COc1ccccc1OCCCOc1ccc(F)cc1,35.7% (inactive)
20,Nc1ccc(-c2nc(-c3ccccc3)c3cc(N)ccc3n2)cc1,29.6% (inactive)
21,c1ccc(C2=NN3C(C2)c2ccccc2OC32CCCC2)cc1 (centres undefined),32% (inactive)
22,Cn1ccc(NC(=O)c2cc3c(s2)CCC(C(C)(C)C)C3)n1 (centres undefined),49.2% (inactive)

row,Compound,inhibition
1,O=[N+]([O-])c1cc(Br)c(O)c(Br)c1,98.7% (active)
2,CC(=NNc1nc(C)cs1)c1ccc(Cl)cc1,0.03% (inactive)
3,Cc1ccccc1N=C1NC(=O)C(Cc2ccccc2[N+](=O)[O-])S1 (centres undefined),56.7% (active)
4,CCc1cc(-c2n[nH]c(C)c2-c2nc3ccccc3s2)c(O)c(CN2CCN(C)CC2)c1O,10.5% (inactive)
5,Cc1cccc(-c2ccc(NC(=O)C3CCN(C(=O)Cn4cccn4)CC3)cc2)c1,inactive
6,CC(C)(C)OC(=O)c1cccc(NC2Cc3ccccc3C2)c1,29.1% (inactive)
7,c1cncc(-c2nc(N3CCCC4CCCCC43)c3ccccc3n2)c1 (centres undefined),-13.1% (inactive)
8,CN(CCOc1ccccc1)C(=O)c1cc(Br)c[nH]1,101% (active)
9,COC(=O)c1c(NC(=O)c2ccccc2Cl)sc2c1CCCC2,98.2% (active)
10,CCc1ccc(Nc2nnc(SCC(=O)NC3CCCC3)s2)cc1,100% (active)
11,CS(=O)(=O)CCC(=O)Nc1cccc(-n2cccc2)c1,81.7% (active)
12,Cc1c[nH]c(=O)n1-c1ccc(C(=O)N2CCCC2c2ccccc2)cc1 (centres undefined),-8.28% (inactive)
13,O=C1/C(=C/c2ccc(O)cc2)C(N2CCOCC2)=NN1c1ccc([N+](=O)[O-])cc1,36.6% (inactive)
14,O=C(Nc1ccc(-n2cccn2)cc1)C1CCN(Cc2ccccn2)CC1,90.4% (active)
15,CCc1ccccc1NS(=O)(=O)c1cc(Cl)cnc1N,1.41% (inactive)
16,O=C(NC12CC3CC(CC(C3)C1)C2)c1cncc(Br)c1,50.2% (active)
17,O=C1CC(c2ccc3c(c2)OCCO3)Oc2ccc(Br)cc21 (centres undefined),inactive
18,C=Cc1ccc(Cn2cc(C(=O)NCc3ccco3)sc2=O)cc1,7.16% (inactive)
19,C[n+]1c2cc(N)ccc2cc2ccc(N)cc21,92% (active)
20,CNC(=O)c1ccc(OCc2cccc(F)c2)cc1,78.6% (active)
